ELG1 genotox – induces genotoxicity in HEK293T cells with luciferase-tagged ELG1; HEK293T ELG1-luciferase reporter, luminescence, 16 h; Potency, µM (series often up to 46 µM), without a hit: top-dose activity change, positive = activation, usual class: activators; 330,000 compounds, 1.3% hits; AID 504466; further: % of control where 0% means no effect; nearly all actives have a fitted effect of over 60% in size
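ELG1-luciferase HEK293T cells, 2,000/well; compound pinned in; 16 hr, 37 °C, 5% CO2; ONE-Glo, 30 min RT; luminescence on CCD imager.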
Rab9 promoter act – Rab9 promoter activation. Huh7 Rab9 promoter-luciferase reporter, luminescence, 24 h. Potency, µM (series often up to 9.22 µM), for inactives: top-dose activation, negative = inhibition, hits mostly activators. 320,000 compounds, 2.8% hits. AID 485297; further: % of control where 0% means no effect; nearly all actives have a fitted effect of over 60% in size
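Promoter activation is measured as luciferase luminescence in Huh7 cells stably transfected with a Rab9 promoter–luciferase construct, following 24 h compound exposure at 37 °C and 10 min reagent incubation at ambient temperature.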
NPC1 promoter act – activates the NPC1 promoter. Potency, µM (highest dose often 9.22 µM), for inactives: at the highest dose activation, most hits filed as activators. 320,000 compounds, 2.4% hits. Huh7 NPC1 promoter luciferase reporter, 24 h. AID 485313; further: % of control where 0% means no effect; nearly all actives have a fitted effect of over 60% in size
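Huh7 reporter cells (NPC1 promoter driving luciferase) are dosed with compound for 24 h at 37 °C, 5% CO2; luciferase detection reagent is then added and luminescence measured after 10 min at ambient temperature.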
Luc counter – counter-screen: inhibitors of Kinase-Glo firefly luciferase. Q27757. Kinase-Glo luciferase, ATP luminescence, 8 min. Potency, µM (top dose mostly 38.3 µM), for the others: at the highest dose activity change, negative = inhibition, most hits filed as inhibitors. 200,000 compounds, 0.28% hits. AID 1379; further: on the % scale 0 is the no-effect control and ±100 the full control effect; nearly all actives have a fitted effect of over 60% in size
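Substrate mix (final 50 mM imidazole pH 7.2, 50 mM KCl, 7 mM MgCl2, 10 uM ATP, 0.01% Tween 20, 0.05% BSA) plus pin-tool compound, then Kinase-Glo detection mix; 8 min ambient, luminescence read.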
FLuc counter – inhibits or activates purified firefly luciferase, miR-21 counter-screen | 360,000 compounds, 6.9% hits | purified FLuc, Km substrates, luminescence inhibition | Potency, µM (titrated, usually from 57.5 µM), inactives show at the top dose activity change, negative = inhibition, usual class: inhibitors | P08659;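 further: plate controls were vehicle for no effect and reference inhibitor for full effect; nearly all actives have a fitted effect of over 55% in size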
Target sequence (P08659 whole entry, looked up): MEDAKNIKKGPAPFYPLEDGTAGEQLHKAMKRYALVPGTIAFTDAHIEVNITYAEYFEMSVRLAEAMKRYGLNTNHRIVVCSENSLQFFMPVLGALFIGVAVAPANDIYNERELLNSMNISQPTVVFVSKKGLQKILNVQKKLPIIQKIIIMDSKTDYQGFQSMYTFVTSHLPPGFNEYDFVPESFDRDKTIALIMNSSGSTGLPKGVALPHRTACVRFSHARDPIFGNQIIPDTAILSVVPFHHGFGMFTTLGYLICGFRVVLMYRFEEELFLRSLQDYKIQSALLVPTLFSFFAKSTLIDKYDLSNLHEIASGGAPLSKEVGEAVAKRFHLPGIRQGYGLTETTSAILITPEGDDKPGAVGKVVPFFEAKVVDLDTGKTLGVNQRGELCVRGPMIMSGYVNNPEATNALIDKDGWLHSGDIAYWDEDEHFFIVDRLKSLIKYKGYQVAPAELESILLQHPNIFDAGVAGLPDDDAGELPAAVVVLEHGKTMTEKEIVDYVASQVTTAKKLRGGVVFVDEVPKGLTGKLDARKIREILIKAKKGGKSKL
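Purified P. pyralis luciferase (10nM final) with 10uM D-luciferin and 10uM ATP (Km levels) in 50mM Tris acetate pH 7.5, 10mM Mg acetate, 0.01% Tween-20, 0.05% BSA; qHTS 6-point titration, ~60 µM downward; luminescence read.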
SMN2 splice up – increases expression of the SMN2 splice variant. Potency, µM (titrated, usually from 46.1 µM), inactives show at the highest dose activity change, positive = activation, most hits filed as activators. HEK293 SMN2-luciferase splicing reporter, luminescence, 30-36 h. 210,000 compounds, 2.8% hits; further: % of control where 0% means no effect; nearly all actives have a fitted effect of over 55% in size
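HEK293 cells carry an SMN2 minigene-luciferase reporter in which exon 7 inclusion puts luciferase in frame. Cells were seeded at 2000 cells/well, attached for 10-12 hours, then exposed to compounds for 30-36 hours at 37C before ONE-Glo luminescence.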
Starred values were filed as active, the others as inactive; ? = inconclusive; . = no result shown; ! = not active in a repeat; [ ] = dose if it differs, or a comment. Most compounds without a hit are left out; they make up all but 7.3% or so of the library. The call rests on the fitted dose curve; in most records, active means well fitted curve in the direction sought with a large enough effect; inconclusive means small, poorly fitted or top-dose-only effect, or another doubt; inactive means no such curve, though single readings can be large; an effect the other way counts as inactive or inconclusive. Potency means the concentration at half of the fitted maximal effect.

SMILES	ELG1 genotox	Rab9 promoter act	NPC1 promoter act	Luc counter	FLuc counter	SMN2 splice up
CC(=O)N/N=C/c1c(C)[nH]n(-c2ccccc2)c1=O	-3.0%	4.6%	-1.8%	-0.7%	-2.7%	-23.0%
CC(=O)c1ccc(NC(=O)C2CCC(CNS(=O)(=O)c3ccc4c(c3)CCCC(=O)N4)CC2)cc1 (configuration not stated)	.	.	.	.	1.9%	.
CC(=O)c1ccccc1[N+](=O)[O-]	.	.	.	.	.	2.2%
CCc1nc2ccccc2[nH]1	0.3%	5.7%	-1.3%	-3.2%	0.1%	0.1%
O=C(O)c1cccc(CSc2n[nH]c(-c3ccc(Cl)cc3Cl)n2)c1	6.7%	-0.8%	-1.9%	-3.0%	26.9µM*	3.2%
Cn1ccc2cc(S(=O)(=O)N3CCN(C(=O)Nc4ccccc4F)CC3)ccc21	.	.	.	.	-3.8%	.
N/C(=N\OC(=O)c1ccc2ccccc2c1)c1cccc([N+](=O)[O-])c1	?	12.2%	26.4%	0.3%	1.9µM*	13.9%[1.84 µM]
CCOC(=O)C1CCN(C(=O)/C=C/c2ccc(OC)cc2)CC1	4.11µM*	0.316µM*	0.708µM*	-1.9%	7.57µM*	6.31µM*
O=C(NCc1cccs1)c1cc(-c2ccccc2)on1	7.31µM*	2.51µM*	2.51µM*	-0.4%	?	25.1µM*
CC(/C=N/NC(=O)c1cccc(F)c1)=C\c1ccccc1	?	0.398µM*	0.501µM*	.	2.39µM*	.
Cc1ccc(-c2cc(C(=O)NCc3ccccn3)c3ccccc3n2)cc1	-2.0%	25.4%	1.3%	-5.1%	4.26µM*	?
CC(=O)Oc1ccc(-c2nc(-c3cccnc3)no2)cc1	5.8µM*	?	3.55µM*	-27.6%	6.01µM*	?
CCOC(=O)c1ccc(NC(=O)N2CCc3ccccc3C2)cc1	12.6%	17.6%	-0.7%	.	?	.
C/C(=N/OC(=O)C1CC1c1ccccc1)c1ccccc1 (configuration not stated)	?	0.2%	-1.4%	-2.3%	19µM*	-34.9%
CCOC(=O)C1CCN(C(=O)c2cc3cc4cc(OC)ccc4nc3o2)CC1	8.9%	3.16µM*	?	4.1%	?	11.2µM*
CCN1CCN(C(c2ccccc2Cl)c2sc3nc(-c4ccco4)nn3c2O)CC1 (configuration not stated)	.	.	.	.	-11.8%	.
COc1ccc(-c2cc(C(=O)N3CCC3)c3ccccc3n2)cc1OC	2.7%	-1.7%	0.7%	.	2.9%	.
Cc1ccc(Cl)cc1N1CCN(C(=O)c2ccc3c(c2)N(Cc2ccccc2F)C(=O)c2ccccc2S3(=O)=O)CC1	.	.	.	.	0.6%	-1.6%
CCCOc1ccc(/C=C2\SC(=S)N(CC3CCCO3)C2=O)cc1 (configuration not stated)	7.5%	7.1%	-2.6%	-1.5%	9.53µM*	-20.6%
Cc1ccc(OCC(=O)Nc2ccc(F)cc2)cc1C	?	-2.0%	-2.1%	-1.0%	19µM*	6.1%
NC(=O)C1CCN(c2nc(-c3ccc(C(F)(F)F)cc3)cs2)CC1	.	.	.	.	16.9µM*	.
COc1ccc2oc(=O)cc(CN3CCN(C(=O)c4ccccc4Br)CC3)c2c1	.	.	.	.	-0.3%	-8.5%
CC(c1ccccc1)N1C(=O)c2ccc(C(=O)Nc3ccccc3C(=O)O)cc2C1=O (configuration not stated)	-12.1%	3.4%	-5.0%	.	23.9µM*	.
O=[N+]([O-])c1ccc(S(=O)(=O)Cc2ccccc2)c2nonc12	.	.	.	-5.8%[7.66 µM]	.	-5.6%[9.22 µM]
Cc1cccc(-n2ncc3c(NCc4ccc5c(c4)OCO5)ncnc32)c1	?	15.6%	-1.6%	-0.1%	-12.7%	-1.3%
SMILES	ELG1 genotox	Rab9 promoter act	NPC1 promoter act	Luc counter	FLuc counter	SMN2 splice up
Cc1cccc(-c2ocnc2C(=O)Nc2ccccc2NC(=O)c2ccccn2)c1	-16.2%	0.0%	-0.6%	.	13.5µM*	.
Cc1ccc(-c2csc(NC(=O)CSc3nc(C)cs3)n2)cc1	0.5%	22.4%	?	-0.2%	?	14.1µM*
COc1ccc(CCC(=O)c2c(O)cc(O[C@@H]3O[C@H](CO)[C@@H](O)[C@H](O)[C@H]3O[C@@H]3O[C@@H](C)[C@H](O)[C@@H](O)[C@H]3O)cc2O)cc1O	.	.	.	.	.	8.8%
O=C(Nc1cccc2nsnc12)c1cccs1	?	3.16µM*!	?	-10.9%	13.5µM*!	70.9%
Cc1c(C(=O)Nc2ccccn2)oc2ccccc12	?	?	?	-20.8%	4.26µM*	25.1µM*
Fc1ccc(NC(=S)Nc2nccs2)cc1	5.6%	3.55µM*	?	0.5%	21.3µM*	?
CCOc1cccc(/C=C/C(=O)O)c1	0.5%	-0.4%	-0.6%	-0.6%	-4.1%	-51.5%
Cc1ccc(OCC(=O)Nc2ccc3c(c2)OCCO3)cc1C	?	13.5%	6.2%	-1.6%	16.9µM*	-16.7%
Cc1ccc(OCC(=O)Nc2ccc3nn(-c4ccc(Cl)cc4)nc3c2)cc1	.	.	.	.	1.6%	-16.5%
COc1ccc(OCc2cc(C(=O)N3CCC(c4ccccc4)CC3)no2)c(Cl)c1	16.3%	2.82µM*	?	.	23.9µM*	.
O=C(Nc1ccc(Cl)cc1Cl)c1cc2ccccc2o1	?	1.58µM*	1.41µM*	.	0.953µM*	.
Clc1ccc(Cc2noc(-c3cccs3)n2)cc1	6.51µM*	21.5%	?	-7.2%	13.5µM*	0.1%
COc1ccc(/C=C2\SC(=S)N(NC(=O)c3ccncc3)C2=O)cc1OC	1.1%	-2.8%	-3.1%	2.0%	?	9.5%
COc1ccc(-c2nn(-c3ccccc3)cc2C(=O)Nc2ccccc2OC)cc1	.	.	.	.	-0.3%	-10.4%
O=C(CSc1ncccc1-c1nc2ccccc2[nH]1)N1CCN(c2ccccc2F)CC1	-2.4%	20.7%	-11.1%	-6.0%	19µM*	-19.3%
N#Cc1cccc(CS(=O)(=O)c2ccccc2)c1	.	.	.	1.1%	.	-3.4%
Cc1cc(-c2csc(N)n2)c(C)n1C	0.4%	3.1%	0.0%	1.1%	-5.5%	-33.3%
CCOc1ccc(CCNC(=O)CCc2c(C)nc3c(-c4ccccc4)c(C)nn3c2C)cc1OCC	.	.	.	.	1.8%	-5.2%
Cc1ccc(NC(=O)c2ccc(Cl)c(NC(=O)c3cccs3)c2)cc1	3.3%	8.6%	22.0%	.	10.7µM*	.
N/C(=N\OC(=O)Nc1ccccc1)c1ncc(C(F)(F)F)cc1Cl	23.1µM*	?	23.9%	-12.1%	12µM*	54.6%
Cc1cc(Nc2cccc(Cl)c2)nc2ccc(NC(=O)COc3ccc(Cl)cc3)cc12	.	.	.	.	-2.1%	.

Assay outcomes as filed in PubChem.
